Source: PubChem (National Center for Advancing Translational Sciences (NCATS))
A selection: hits, their analogues and other compounds. The true share with any hit is near 8%.
HT1080 IDH1KD tx – kills HT-1080 cells with IDH1 knockdown; HT-1080 IDH1 knockdown viability, ATP luminescence, 48 h; Potency, µM (titrated, usually from 46.1 µM), for the others: top-dose activity, negative = toxicity, usual class: cytotoxic; actives 2% (n = 360,000); AID 686971;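 further: 0% = DMSO wells and -100% = cell-free medium wells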
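In this qHTS, HT-1080 cells depleted of IDH1 are exposed for 48 h at 37 °C to compound titrations. Toxicity is scored from CellTiter-Glo luminescence, with DMSO as full viability and medium alone as none.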
HT1080-NT tox – kills 2HG-producing HT-1080-NT fibrosarcoma cells | AID 686970 | actives 1.6% (n = 360,000) | Potency, µM (doses to about 46.1 µM), for inactives: at the highest dose activity, negative = less viability, hits mostly cytotoxic | HT-1080-NT fibrosarcoma viability, CellTiter-Glo ATP luminescence, 48 h;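 further: NT is the 2HG producing partner of a matched IDH1 knockdown line; 0% = DMSO-treated cells and -100% = media-only wells without cells; nearly all actives have a fitted effect of over 55% in size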
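Viability of the 2HG-overproducing fibrosarcoma line after 48 hours of compound exposure at 37 degrees C was determined by luminescence with CellTiter-Glo, and concentration-effect curves were then fitted and categorized.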
SW480 rereplic – induces DNA re-replication in SW480 colon adenocarcinoma cells | Potency, µM (doses to about 46.1 µM), inactives show at the highest dose re-replication activation, hits mostly activators | SW480 DNA re-replication, Hoechst DNA content imaging, 48 h | actives 1.8% (n = 340,000) | AID 624297; further: % of control where 0% means no effect; nearly all actives have a fitted effect of over 55% in size
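Image-based read-out: total Hoechst fluorescence of nuclei (405 nm excitation, 500-530 nm emission), with hits raising the fraction of high-intensity nuclei. SW480 colon cells incubated 48 hr with compounds at 37 C.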
KB-V1 MDR tox – kills drug-selected multidrug resistant KB-V1 cells; Potency, µM (titrated, usually from 46.1 µM), most hits filed as cytotoxic; actives 3.4% (n = 400,000); KB-V1 MDR cells viability, CellTiter-Glo, 72 h; further: on the % scale 0 is the no-effect control and ±100 the full control effect; nearly all actives have a fitted effect of over 60% in size
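Cells of the MDR subline KB-V1 are plated, dosed with compound at multiple concentrations, and incubated 72 h at 37 degrees C; CellTiter-Glo is then added and luminescence read after 10 min.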
KB-3-1 cytotox – KB-3-1 parental cell cytotoxicity; KB-3-1 viability, CellTiter-Glo ATP luminescence, 72 h; Potency, µM (titrated, usually from 46.1 µM), most hits filed as cytotoxic; actives 1.4% (n = 400,000); further: on the % scale 0 is the no-effect control and ±100 the full control effect; nearly all actives have a fitted effect of over 60% in size
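Here the drug-naive KB-3-1 line serves as comparator for MDR sub-line selectivity; cells received compound titrations, 72 h at 37 °C, then CellTiter-Glo readout.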
MCF10A rereplic – DNA re-replication induction in MCF 10a cells | MCF 10A DNA re-replication, Hoechst nuclear intensity, 48 h | Potency, µM (titrated, usually from 46.1 µM), without a hit: at the highest dose activity, positive = re-replication, most hits filed as activators | actives 2.9% (n = 350,000); further: % of control where 0% means no effect; nearly all actives have a fitted effect of over 50% in size
* hit, by the source's call; i = inactive; u = inconclusive; x = no result shown; [ ] = another dose, or the depositor's remark. The call rests on the fitted dose curve; in most records, active means well fitted curve in the direction sought with a large enough effect; inconclusive means small, poorly fitted or top-dose-only effect, or another doubt; inactive means no such curve, though single readings can be large; an effect the other way counts as inactive or inconclusive. Potency means the concentration at half of the fitted maximal effect.

SMILES	HT1080 IDH1KD tx	HT1080-NT tox	SW480 rereplic	KB-V1 MDR tox	KB-3-1 cytotox	MCF10A rereplic
COc1cccc(C2=NOC(C(=O)NCc3cccs3)C2)c1 (stereo not drawn)	21µM*	u	4%	u	u	5.2µM*
CCN(CC)C(=O)CSc1nnc(SC(C)C(=O)NC2CC2)s1 (stereo not drawn)	17%	-3%	0%	26µM*	i	-4%
COc1ccc(-c2[nH]c(-c3ccccc3)nc2SCC(=O)Nc2ccc3c(c2)OCO3)cc1	x	x	x	i	i	x
CCOc1ccccc1OCC(=O)NC1CCCCC1	-2%	11%	-25%	i	i	9%
CCn1c(CNC(=O)c2ccc(OC)cc2)nnc1SCC(=O)Nc1ccc(OC)cc1	x	x	x	i	i	x
CCOc1ccc(NS(=O)(=O)c2cnc(Cl)c(Cl)c2)cc1	u	u	u	u	u	4.1µM*
NC(=O)c1ccccc1NC(=S)NC(=O)CCc1ccccc1	3.3µM*	3.3µM*	3.3µM*	i	i	5.8µM*
C/C(=N\Nc1ccc([N+](=O)[O-])cc1)c1cc2ccccc2o1	-22%	-24%	24%	i	i	2.9µM*
Cc1c(N2C(=O)/C(=C\C3CC=CCC3)SC2=S)c(=O)n(-c2ccccc2)n1C (stereo not drawn)	18µM*	u	15%	i	i	u
CCS(=O)(=O)N1CC(=O)N(c2ccc(Cl)cc2)C(C)(C(=O)NC2CCCCC2)C1 (stereo not drawn)	x	x	x	i	i	x
O=C(O)C1CCN(C(=O)CSc2nc3cc(Cl)ccc3c(=O)n2Cc2ccccc2)CC1	-20%	-2%	-7%	i	i	11%
CCOC(=O)c1c(C)oc2c1cc(NS(=O)(=O)c1ccc(C)cc1)c1ccccc12	x	x	x	i	i	x
CCOC(=O)c1cccc(NC(=O)CCc2c(C)nc3c4cccnc4nn3c2C)c1	x	x	x	u	i	x
O=C(O)COCCN1CCN([C@@H](c2ccccc2)c2ccc(Cl)cc2)CC1	x	x	-6%[20.6 µM]	x	x	-2%[20.6 µM]
O=C(COc1ccccc1C(=O)Nc1cccnc1)Nc1ccc(Br)cc1	x	x	x	i	i	x
CCC(=O)N(CCC(c1ccco1)c1ccccc1OC)Cc1cccs1 (stereo not drawn)	-23%	-1%	-2%	u	i	u
CCCn1nnnc1NCc1ccccc1OCc1cccs1	1%	-18%	4%	i	i	-10%
C[C@H](NC(=O)OC(C)(C)C)c1nnc(SCc2c(F)cccc2Cl)o1	x	x	x	u	i	x
Cc1ccc2occ(CC(=O)Nc3c(C(=O)Nc4ccc(Cl)cc4)oc4ccccc34)c2c1	x	x	x	i	i	x
CC(NS(=O)(=O)c1ccccc1[N+](=O)[O-])c1ccccn1 (stereo not drawn)	x	x	x	i	u	x
COc1ccc(-n2nc3c(c2NC(=O)CCl)CSC3)cc1	7.3µM*	21µM*	u	u	23µM*	4%
O=C(CC1CCCCC1)Nc1ccccc1-c1ccccc1	5%	2%	1%	i	i	u
Cc1cc(NC(=O)CCCSc2nc(-c3ccco3)cc(C(F)(F)F)n2)n(-c2ccccc2)n1	u	-11%	2%	2.9µM*	i	15%
O=C(/C=C/c1ccc2c(c1)OCO2)c1cccnc1	-19%	-14%	u	i	u	9%
Cc1nn(Cc2ccccc2)c(Cl)c1C(=O)NCc1ccc(C)n1C	1%	2%	0%	15µM*	i	-1%
SMILES	HT1080 IDH1KD tx	HT1080-NT tox	SW480 rereplic	KB-V1 MDR tox	KB-3-1 cytotox	MCF10A rereplic
CCc1noc(-c2ccc(N3CCCCC3)c([N+](=O)[O-])c2)n1	x	x	x	i	i	x
N#Cc1c(N)n(-c2ccccc2N)c2nc3ccccc3nc12	-9%	-21%	u	i	i	4%
COc1cc(C(=O)Nc2c(C)cc(C)cc2C)c([N+](=O)[O-])cc1OC	11%	10%	1%	21µM*	i	4%
CC(C)CN(CC(C)C)C(=O)c1cccc(S(=O)(=O)N2CCc3ccccc32)c1	u	u	15%	10µM*	u	u
CC1CCCCN1C(=O)c1cc(-c2ccc3c(c2)OCO3)on1 (stereo not drawn)	2%	12%	2%	i	i	-2%
COc1ccc(-c2nnc3ccc(SCC(=O)N4CCOCC4)nn23)cc1	-8%	-1%	3%	i	i	-2%
O=C(Nc1ccc(-c2ccccc2)cc1)Nc1nnc(-c2ccncc2)s1	x	x	x	i	u	x
COc1ccc(-n2nnnc2SC(C)C(=O)NC2CCCC2)cc1 (stereo not drawn)	-1%	2%	-5%	i	i	-5%
COc1ccc(Cc2nnc(NC(C)=O)s2)cc1	1%	-1%	-17%	i	i	14%
COc1ccc(-c2ccc3c(N)c(C(=O)NC(C)C)sc3n2)cc1OC	-21%	-15%	18µM*	i	u	18µM*
CC1(C)Nc2cccc3c(N=Nc4ccc(N=Nc5ccccc5)c5ccccc45)ccc(c23)N1	x	x	x	u	i	x
COc1ccc(NC(=O)Nc2cc(C(=O)NCc3ccc(C)cc3)ccc2N2CCCC2)cc1	x	x	x	i	i	x
Cc1ccccc1OCCc1c(C)[nH]c(=S)[nH]c1=O	2.1µM*	2.3µM*	3.7µM*	1.8µM*	1.5µM*	u
Cc1ccc(Nc2nnc(SCC(=O)Nc3cccnc3Cl)s2)cc1C	u	-12%	-8%	5.2µM*	i	u
C=C(C)C1CC=C(C)/C(=N/NC(=O)c2ccc(NC(=O)CC)cc2)C1 (stereo not drawn)	-28%	19%	3%	15µM*	i	-1%
CCOC(=O)N(NC(=O)C(O)(C(C)C)C(C)C)c1ccccc1	-1%	0%	-18%	i	i	-3%
CC(Sc1nnnn1C1CC1)C(=O)N1c2ccccc2NC(=O)C1(C)C (stereo not drawn)	-1%	6%	-6%	21µM*	i	1%
CCc1c(C)sc2c1CCN(C(=O)Nc1cc(C)ccc1OC)C2c1ccc(F)cc1 (stereo not drawn)	x	x	x	i	i	x
COc1ccc(CCN2C(=O)C=CC2=O)cc1OC	6.5µM*	u	7.3µM*	u	i	4.6µM*
Cc1ccc(C)c(NC(=S)NC(NC(=O)/C=C/c2ccccc2)C(Cl)(Cl)Cl)c1 (stereo not drawn)	u	u	u	u	u	2.9µM*
CCc1nnc2c(Nc3cc(OC)c(Cl)cc3OC)nc3ccccc3n12	x	x	x	i	i	x
O=C(CCN1CCOCC1)c1ccc2c(c1)OCCO2	u	u	u	i	u	6.5µM*
COc1cccc(/C=C2\SC(=O)NC2=O)c1OCc1ccc(C(=O)O)cc1	11%	13%	-7%	i	i	21%
